Assay results published in the supplement of paper PMC7156485.
± gives the standard deviation of the averaged measurements.

test system: HCC1569; experiment: cell number relative to DMSO (% of DMSO); higher = more cells (less growth inhibition / toxicity); conditions: concentration: 10 µM; 24 h
Summary of the method: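 HCC1569 and TDF cells were seeded at 800 per well in 384-well plates in RPMI with 10% FBS and treated with compounds at 10 µM for 24 h at 37 °C, in triplicate. After fixation in 3.7% formaldehyde, cells were stained with a rabbit anti-H1.0 antibody, an AlexaFluor 647 secondary and DAPI, and six fields per well were imaged at ×10. H1.0 nuclear intensity or cell number is given as percent of the plate control, using the median of replicates, with HCC1569 values smoothed for positional effects.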
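Note: TDF denotes transformed human dermal fibroblasts of mesenchymal origin.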

Compound	cell number
Cl.FC(F)(F)c1cccc(C2=CCN(CCc3ccc4ccccc4c3)CC2)c1	109
COC(=O)C(N)CCCN=C(N)N[N+](=O)[O-].Cl [NG-Nitro-L-arginine methyl ester hydrochloride]	103
CC1=CC(=O)C2=C(C)CC(O)C3C(C)C(=O)OC3C12 (centres undefined) [Austricin]	101
CC(=O)C1CCC2C3CCC4CC(O)CCC4(C)C3CCC12C (stereo not drawn) [5alpha-Pregnan-3alpha-ol-20-one]	98.3
CCN1CC2(OC(=O)c3ccccc3NC(C)=O)CCC(OC)C34C1C(CC23)C1(O)CC(OC)C2CC4C1(O)C2OC (centres undefined) [Lappaconitine]	107
COC1=CC(=O)OC(C=Cc2ccccc2)C1 (racemic)	104
NC(Cc1ccc(N(CCCl)CCCl)cc1)C(=O)O (centres undefined) [Melphalan]	86.3 ± 3.1
Cl.Cl.Oc1ccc2c3c1OC1c4[nH]c5c(c4CC4(O)C(C2)N(CC2CC2)CCC314)CC1(O)C2Cc3ccc(O)c4c3C1(CCN2CC1CC1)C5O4 (centres undefined) [nor-Binaltorphimine dihydrochloride]	106
CC(C)C1(NC(=O)C2CC3c4cccc5[nH]cc(c45)CC3N(C)C2)OC2(O)C3CCCN3C(=O)C(Cc3ccccc3)N2C1=O.CS(=O)(=O)O (centres undefined) [Dihydroergocristine methanesulfonate]	91.8
C=CCN1CCC23c4c5ccc(O)c4OC2C(=O)CCC3(O)C1C5 (centres undefined) [Naloxone]	98.5
COc1ccccc1CN[C@H]1C2CCN(CC2)[C@H]1C(c1ccccc1)c1ccccc1	95.3
CC(Cc1ccc2c(c1)OC(C(=O)[O-])(C(=O)[O-])O2)NCC(O)c1cccc(Cl)c1.[Na+].[Na+] (centres undefined)	97.5
COc1ccc2c(c1OC)C(=O)OC2C1c2cc3c(cc2CCN1C)OCO3 (single isomer, unassigned; (+)) [(+)-Hydrastine]	98.7
CCCN1CCCC(c2cccc(C#N)c2)C1.Cl (stereo not drawn) [S(-)-DS 121 hydrochloride]	100
COC12CC(COC(=O)c3cncc(Br)c3)CN(C)C1Cc1cn(C)c3cccc2c13 (centres undefined) [Nicergoline]	104
COC1C(O)C(C)OC(OC2CCC3(C=O)C(CCC4C3CCC3(C)C(C5=CC(=O)OC5)CCC43O)C2)C1O (centres undefined) [Peruvoside]	52.3
Cl.Oc1ccc2c3c1OC1C(O)CCC4(O)C(C2)N(CC2CCC2)CCC314 (centres undefined) [Nalbuphine hydrochloride]	105
CC1CN(C2CCC(C#N)(c3ccc(F)cc3)CC2)CCC1(C(=O)O)c1ccccc1.Cl (centres undefined) [Levocabastine.HCl]	102
COc1ccc(O)c(C(C)(C)C)c1	106
CC=C1CN2CCC34C(=C(CC=O)C1CC23)Nc1ccccc14 (centres undefined) [Norfluorocurarine]	100

Compound	cell number
COc1ccc(C(=O)N2CCCC2=O)cc1 [Aniracetam]	100.1 ± 0.23
CN1CCC23CCCCC2C1Cc1ccc(O)cc13.O=C(O)C(O)C(O)C(=O)O [Dextrorphan D-tartrate]	103
CN1C2CC(OC(=O)C(CO)c3ccccc3)CC1C1OC12 (centres undefined) [Scopolamine]	102
CCOC(=O)c1ncn2c1C1CCCN1C(=O)c1cc(OC)ccc1-2 (centres undefined)	103
CCn1cc(C(=O)O)c(=O)c2cc3c(cc21)OCO3 [Oxolinic acid]	100
CCCCCN(C)CCC(O)(P(=O)([O-])O)P(=O)(O)O.[Na+]	99.5
CC(C)(C)C1(O)CC2OC(=O)CC23C(=O)OC2OC(=O)C(O)C231 (centres undefined) [Bilobalide]	99.9
CCCCCCCCCCCCCCCCOCC(O)COP(=O)([O-])OCC[N+](C)(C)C (centres undefined)	101
CCN(C)C(=O)Oc1cccc([C@H](C)N(C)C)c1.O=C(O)C(O)C(O)C(=O)O	98.4
CC(=O)NBr [N-Bromoacetamide]	105
CCCC[N+]1(C)C2CC(OC(=O)C(CO)c3ccccc3)CC1C1OC12.[Br-] (single isomer, unassigned; (-)) [(-)-Scopolamine,n-Butyl-, bromide]	101
Cl.NC(=O)c1ccc(OCC(O)CN2CC=C(c3ccc(F)cc3)CC2)cc1 (centres undefined)	105
CN1CC(C(=O)NC2(C)OC3(O)C4CCCN4C(=O)C(Cc4ccccc4)N3C2=O)C=C2c3cccc4[nH]cc(c34)CC21 (centres undefined) [Ergotamine]	97.8
CC1CCCC=CC2CC(O)CC2C(O)C=CC(=O)O1 (centres undefined) [Brefeldin A]	68.2
CC(C)(C)NCC(O)c1ccccc1Cl (centres undefined) [Tulobuterol]	111
CC(C)N(CCC(C(N)=O)(c1ccccc1)c1ccccn1)C(C)C (centres undefined) [Disopyramide]	99.8
NC(=O)COc1c(F)cc(SCCNS(=O)(=O)c2ccccc2)cc1F	106
OC1CN2CCCC(O)C2C1O (centres undefined) [Swainsonine]	100
COc1cc2c(cc1O)CCNC2C (centres undefined) [Salsoline]	100
